Laboratory results from PubChem BioAssay (NCI).
About 83,000 compounds went through this panel and 20% of them were active in at least one assay; those are over-represented in the sample as a whole.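 Plates (96-well) were seeded with cells, treated with compound at one concentration, and incubated for 48 hours before percent growth was determined.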 Unmarked numbers belong to inactive results. Activity calls are given as the source filed them. How the source made its calls: active means growth percent below 10; inactive means the rest.

Assays:
Assay in all cases: NCI-60 one-dose screen, 48 h (100 = growth as untreated, 0 = no growth, -100 = all killed)
Details in all cases: 10 µM unless noted
NCI-H23 lung = system: NCI-H23 lung
NCI-H226 lung = system: NCI-H226 lung
NCI-H322M lung = system: NCI-H322M lung
HOP-62 NSCLC = system: HOP-62 NSCLC
NCI-H460 lung = system: NCI-H460 lung
HOP-92 NSCLC = system: HOP-92 NSCLC
NCI-H522 lung = system: NCI-H522 lung
A549/ATCC NSCLC = system: A549/ATCC NSCLC
786-0 renal = system: 786-0 renal
COLO 205 colon = system: COLO 205 colon

Compound | growth (NCI-H23 lung) | growth (NCI-H226 lung) | growth (NCI-H322M lung) | growth (HOP-62 NSCLC) | growth (NCI-H460 lung) | growth (HOP-92 NSCLC) | growth (NCI-H522 lung) | growth (A549/ATCC NSCLC) | growth (786-0 renal) | growth (COLO 205 colon)
CCC(CO)Nc1nc2ccc(Cl)cc2c2ccccc12 (stereo not given) | 73.9% | 65.3% | 47.2% | 60.3% | 25.1% | 48.9% | 58.6% | 55.3% | 41.6% | 86.4%
CCCc1cc2c(=O)c(C(=O)OC)c[nH]c2cc1N(CC)CC | 102% | 81.7% | 84.2% | 90% | 102% | 111% | 73.7% | -20% (active) | 101% | 119%
COc1cc(/C=C2\C(=O)ON=C2C)cc(OC)c1OC | 98.6% | 100% | 95.1% | 97% | 110% | 87.8% | 98.5% | 96.1% | 103% | 105%
Cc1ccc(S(=O)(=O)N/N=C\c2cc(Cl)ccc2O)cc1 | 96.8% | 96.4% | 114% | 105% | 93.7% | 72.9% | 80.3% | 82% | 74.5% | 96.9%
COc1ccc(-c2nc(SCCC(C)C)nc(N/N=C\c3cccc([N+](=O)[O-])c3)c2C#N)cc1 | 28.7% | 44.5% | 45.6% | 17.7% | 13.3% | 50.9% | 29.8% | 11.7% | 15.3% | 42%
CSc1n(Cc2ccc3ccccc3c2)c(C)c[n+]1Cc1ccc2ccccc2c1 | -50.8% (active) | -37% (active) | 40.5% | 4.62% (active) | -0.332% (active) | -44.4% (active) | -26.9% (active) | 16.5% | 8.97% (active) | -54.3% (active)
C[C@]12CC[C@@H]3c4cc(OC(F)F)c(O)cc4CC[C@H]3[C@@H]1CC[C@@H]2OS(N)(=O)=O | 3.46% (active) | 57.4% | 45.4% | 43.3% | 13.9% | 74.6% | 26% | 31.3% | 56.4% | 10.7%
CCc1ccccc1NC(=O)/C(C#N)=C/c1ccc(OC)cc1 | 98.2% | 97.5% | 87.8% | 96% | 104% | 86.9% | 91.4% | 94% | 107% | 119%
NNC(=O)c1nc(N)n(-c2ccc(S(N)(=O)=O)cc2)n1 | 97.2% | 98.7% | 97.3% | 90.6% | 105% | 74.2% | 80.3% | 97.1% | 95.7% | 103%
Cc1cc(N2CCCC2)nc(NCc2cc(Nc3ccnc4cc(Cl)ccc34)ccc2F)n1 | -27.8% (active) | 24.8% | -27.6% (active) | -69.2% (active) | -71.5% (active) | -14% (active) | -50.3% (active) | -13.1% (active) | -92.7% (active) | -82.2% (active)
COc1ccc2c(c1)O/C(=C\c1cccc(OCC(=O)Nc3nc4ccccc4s3)c1)C2=O | -1.91% (active) | 83.7% | 106% | 115% | 110% | -24.5% (active) | -60.1% (active) | 95.8% | 92.2% | 104%
O=C1/C(=C\c2cccnc2)SC(=S)N1CCc1ccc(O)cc1 | 50% | 94.2% | 91.5% | 45.6% | 18.7% | 27.4% | 11.9% | 93.9% | 39.1% | 79.9%
CCc1ccccc1-n1c(-c2ccc(Cl)cc2)cc(-c2ccc(OC)cc2)c(C#N)c1=O | 102% | 108% | 126% | 103% | 99.7% | 63.5% | 84.8% | 103% | 92% | 117%
O=C(Cc1ccc(F)c(F)c1)Nc1cc(C2(C(F)(F)F)CC2)nn1Cc1ccccc1 | -9.81% (active) | 8.26% (active) | 13.4% | -0.0766% (active) | 0.876% (active) | -17.7% (active) | -24.6% (active) | 9.17% (active) | 12.1% | -86.7% (active)
C(=N\Nc1ncc(-c2cc3cc4c(cc3o2)OCO4)s1)/c1ccco1 | 20.9% | 58.4% | 77.3% | 62.1% | 13.3% | 63.2% | 8.73% (active) | -10.1% (active) | 1.77% (active) | 6.46% (active)
COc1cccc(Nc2nccc(Nc3ccc4[nH]ncc4c3)n2)c1 | -29.1% (active) | -17.3% (active) | 7.17% (active) | -11.4% (active) | -68.1% (active) | -11.2% (active) | -68.4% (active) | -68.3% (active) | -12.5% (active) | -88.4% (active)
COc1cc(-c2n/c(=C\c3c(O)[nH]c4ccc(Cl)cc34)cc3c2=Nc2ccccc2-3)cc(OC)c1OC | -2.92% (active) | 62.6% | 68% | -8.81% (active) | -38% (active) | -25.4% (active) | -0.596% (active) | -39.4% (active) | -37.1% (active) | 8.86% (active)
O=C(/C=C/c1c(Cl)nc2sccn12)c1nccs1 | 94.2% | 83.4% | 104% | 88.2% | 92.7% | 63.8% | 72.4% | 88% | 102% | 104%
CCOC(=O)c1csc(NC(=O)COc2cccc(/C=C3\Oc4cc(OC)ccc4C3=O)c2)n1 | 90.7% | 89.5% | 99.7% | 125% | 107% | 62.6% | 49.8% | 94% | 110% | 110%
CCN1C(=O)N(CC)C2Nn3c(s/c(=C\c4ccc(Cl)cc4Cl)c3=O)=NC21 (stereo not given) | 43.1% | 98.2% | 65.5% | 72.3% | 16.4% | 68.3% | 12.3% | 33% | 34% | -23% (active)
COc1nc2c(c(=O)n1C)CN(c1ccccc1)C(=O)CN2C | 56.9% [100 µM] | 52.3% [100 µM] | 62.1% [100 µM] | 63.6% [100 µM] | 59.4% [100 µM] | 56.9% [100 µM] | 67% [100 µM] | 55.7% [100 µM] | 55.2% [100 µM] | 68.8% [100 µM]
CCN(CC)S(=O)(=O)c1cccc(-c2ccc3c(NC(=O)C4CC4)n[nH]c3c2)c1 | 28.5% [6.25 µM] | 26.5% [6.25 µM] | 55.6% [6.25 µM] | 18.5% [6.25 µM] | 12.3% [6.25 µM] | 41.3% [6.25 µM] | -17% [6.25 µM] (active) | 21.2% [6.25 µM] | 18.1% [6.25 µM] | 3.94% [6.25 µM] (active)
Cc1c(Cl)cc(-n2c(=O)c3ccccc3c3ccccc3c2=O)cc1Cl | 97.6% | 108% | 87.3% | 92.6% | 111% | 98.4% | 98.7% | 102% | 98.6% | 98.2%
O=C(O)c1ccc2c(c1Cl)C(=O)c1ccccc1C2=O | 93.4% | 103% | 102% | 82.5% | 102% | 109% | 106% | 116% | 91.1% | 115%
Cc1c(O)cc(-c2cnc(N/N=C\c3ccc(Cl)cc3)s2)c(O)c1C | 91.5% | 87.2% | 96.9% | 98.6% | 100% | 81.1% | 65.1% | 85.1% | 110% | 106%
Cc1ccc(Cl)c(NS(=O)(=O)c2ccc(-c3cnc(C4CC4)o3)cc2)c1 | 36.2% | 33.8% | 44.4% | 42.7% | 14.3% | 73.9% | 3.84% (active) | 26.5% | 27.8% | -0.408% (active)
COc1cc(C2NC(=O)c3ccccc3N2)ccc1OCCCCCOc1c(OC)cc(C2=NOC(c3cc(OC)c(OC)c(OC)c3)C2)cc1OC (stereo not given) | 59.5% | 71.5% | 103% | 95.1% | 63.4% | 38.3% | 56.3% | 67.5% | 95% | 108%
